Measured values from PubChem BioAssay.
Values without a mark were called inactive. The rule behind the calls is not given here.

The molecules below were run against Pantothenate synthetase (Mycobacterium tuberculosis (strain ATCC 25618 / H37Rv)) (UniProt P9WIL5) (assay: Recombinant Mtb pantothenate synthetase (PanC) inhibitors, coupled enzyme, confirmatory (AID 375;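 note: 0% = full reaction with vehicle and 100% = no enzyme background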)). Conditions: coupled enzyme assay; at 10 µM, active compounds read high.
Chain of Pantothenate synthetase (Mycobacterium tuberculosis (strain ATCC 25618 / H37Rv)) (P9WIL5 whole entry, looked up): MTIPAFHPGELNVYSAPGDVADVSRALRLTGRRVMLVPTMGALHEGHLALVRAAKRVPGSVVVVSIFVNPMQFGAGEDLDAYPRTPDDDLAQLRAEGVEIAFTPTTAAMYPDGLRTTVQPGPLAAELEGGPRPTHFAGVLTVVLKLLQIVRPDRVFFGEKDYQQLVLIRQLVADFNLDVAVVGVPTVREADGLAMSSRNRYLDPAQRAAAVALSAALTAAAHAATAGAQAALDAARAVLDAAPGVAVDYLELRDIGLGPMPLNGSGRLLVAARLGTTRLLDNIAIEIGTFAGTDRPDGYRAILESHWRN
`Cc1ccc(C)c(C(=O)CC2(O)C(=O)Nc3ccccc32)c1` (stereo not given) showed an inhibition of 5%. For `O=C(c1cc2ccccc2oc1=O)N1CCSC1c1ccco1` (stereo not given), the inhibition was 8%. In the case of `O=S(=O)(Nc1nc2ccccc2nc1NCc1ccco1)c1cccs1`, the inhibition is reported as 2%. With `Cc1ccc(-c2ccc(/C=N/n3cnnc3)o2)cc1Cl` the inhibition was 11%. `O=C(C1CCN(S(=O)(=O)c2cnc[nH]2)CC1)N1CCN(c2ncccn2)CC1` gave an inhibition of 0%. Work on `Cc1nc2sc(C(c3cccs3)N3CCC(C(N)=O)CC3)c(O)n2n1` (stereo not given) yielded an inhibition of 2%. In the case of `Cc1sc2nc(SCC(=O)N3CCN(CCO)CC3)n(-c3ccccc3)c(=O)c2c1C`, the inhibition is reported as 6%. `CCCCCn1c(CCNC(=O)CCC)nc2ccccc21` showed an inhibition of 0%. Work on `Cc1ccc(CNC(=O)c2coc(=O)c3ccccc23)o1` yielded an inhibition of 0%. `COC(=O)c1ccc(COc2ncnc3c(Cl)cc(Cl)cc23)o1` showed an inhibition of 0%. Molecule `COCCNC(=O)Cn1cc2c(n1)CCCCC2` has an inhibition of 1%. For `COc1cc2c(cc1OC)C(/C(C#N)=N\O)=NC(C)(C)C2`, the inhibition was 2%. `O=C(Nc1ccc(-c2noc(-c3cccs3)n2)cc1)c1cccnc1` was tested, and the inhibition was 0%. `COc1cccc(-n2c(C)nc3c(cnn3-c3ccc(Cl)cc3)c2=O)c1` gave an inhibition of 4%. `CCOC(=O)C1=C(O)CCn2c1nc1ccccc12` showed an inhibition of 2%. `COCCCn1nnnc1SCC(=O)Nc1nc(C)c(C)s1` was tested, and the inhibition was 0%. Molecule `Cc1ccc2nsnc2c1S(=O)(=O)N1CCN(Cc2ccc3c(c2)OCO3)CC1` has an inhibition of 5%. `COc1ccc(C2C(C#N)=C(N)OC3=C2C(=O)CC(C)C3)c(OC)c1OC` (stereo not given) gave an inhibition of 0%. `CN(C(=O)c1ccc2c(=O)n3c(nc2c1)CCCCC3)c1ccccc1` showed an inhibition of 4%. `Cc1cc(N2C(=O)CC(N3CCN(c4ccc(C(=O)c5cccs5)cc4)CC3)C2=O)no1` (stereo not given) gave an inhibition of 0%. `Fc1c(F)c(F)c(CSc2nc3ccccc3[nH]2)c(F)c1F` was tested, and the inhibition was 3%. Work on `COC(=O)CCCCCNc1ccc(C(=O)OC)cc1N` yielded an inhibition of 0%. For `Cc1ccc(-c2nnc3c4ccccc4c(C)nn23)cc1S(=O)(=O)N1CCN(C)CC1`, the inhibition was 1%. `COc1cccc(C(=O)NC2=NCCS2)c1` gave an inhibition of 0%. Work on `O=C(COC(=O)C12CC3CC(CC(C3)C1)C2)NCc1ccco1` yielded an inhibition of 0%. In the case of `O=C(O)CCCNS(=O)(=O)c1ccc(NCc2ccccc2)c(C(=O)O)c1`, the inhibition is reported as 0%. `Cc1ccccc1NC(=O)C1CCC(C)(C(=O)O)C1(C)C` (stereo not given) was tested, and the inhibition was 0%. `CC(C)COC(=O)N(C)c1ccc(C(O)(C(F)(F)F)C(F)(F)F)cc1` showed an inhibition of 5%. In the case of `OCCN1CCN(CC(O)COc2ccc3ccccc3c2)CC1` (stereo not given), the inhibition is reported as 0%. `CCOC(=O)c1ccc(NC(=O)c2ccc(NS(C)(=O)=O)cc2)cc1` gave an inhibition of 0%. In the case of `CC(C)Cn1cc(C(=O)NCC2CCCO2)c2c3ccccc3n(C)c2c1=O` (stereo not given), the inhibition is reported as 4%. `CC(=O)N1CCc2cc(S(=O)(=O)NCCC3=CCCCC3)ccc21` showed an inhibition of 2%. Work on `COC(=O)c1nc2n(n1)C(c1ccc(OC)c(OC)c1)C(C(=O)OC1CCCCC1)=C(C)N2` (stereo not given) yielded an inhibition of 0%. Molecule `c1ccc(Cn2nnnc2CN2CCCC2)cc1` has an inhibition of 0%. With `Nc1nc(N2C(=O)C3CC=CCC3C2=O)nn1-c1ccccc1` (stereo not given) the inhibition was 0%. With `CC1C(O)=C(c2nc3ccccc3[nH]2)C(=N)N1c1ccccc1` (stereo not given) the inhibition was 9%. `CCCN1C(=O)SC(CC(=O)Nc2ccc(Br)cc2)C1=O` (stereo not given) was tested, and the inhibition was 2%. `COC(=O)C(C#N)C(=C1C(=O)CC(C)(C)CC1=O)c1ccc(O)cc1` (stereo not given) was tested, and the inhibition was 0%. `COc1ccc(Br)cc1CNC(=O)C1CCCN(S(C)(=O)=O)C1` (stereo not given) showed an inhibition of 6%. Work on `Cc1cccc(Nc2ncc3c(n2)CC(c2ccco2)CC3=O)c1` (stereo not given) yielded an inhibition of 1%.
